Here are results for 26 compounds from PubChem BioAssay (NCATS).

Several values for one entry are separate records, joined by “and”; a condition that tells them apart may be missing. Equal entries are not always repeated. Records with an inconclusive call do not appear. A number with no mark means an inactive call. Activity calls are given as the source filed them. The call rests on the fitted dose curve; in most records, active means well fitted inhibition curve with a large enough effect; inconclusive means small, poorly fitted or top-dose-only effect; inactive means flat fitted curve, though single readings scatter.

For one experiment, the system named is TAB165. Briefly: qHTS profiling for inhibitors of Plasmodium falciparum proliferation (AID 504749). Further: potency means the concentration at half of the fitted maximal effect.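 On activity, negative = inhibition: 0% = DMSO vehicle and full inhibition = artemisinin control.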 Conditions: P. falciparum in erythrocytes, SYBR Green DNA, 72 h; series mostly up to 28.7 µM. In short, it runs like this: (§1)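 P. falciparum-infected erythrocytes (0.3% parasitemia, 2.5% hematocrit final) were exposed to compounds for 72 h at 37 C in 5% CO2, then lysed with SYBR Green buffer overnight at room temperature; parasite DNA fluorescence was normalized to artemisinin and DMSO controls.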

The test system of the next experiment is W2. Described as above. Conditions: P. falciparum in erythrocytes, SYBR Green DNA, 72 h; series mostly up to 28.7 µM. In short, it runs like this: as §1
The test system of experiment [1] is CRL-7250. Briefly: Cytotoxic Profiling of Annotated Libraries Using Quantitative High-Throughput Screening (AID 1296008). Further: potency means the concentration at half of the fitted maximal effect. On max response: on the % scale 0 is the no-effect control and ±100 the full control effect. Conditions: Five cell lines viability, CellTiter-Glo ATP luminescence, 48-72 h; max response: active compounds read low. In short, it runs like this: (§2)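 Compounds were pin-transferred onto cells and incubated 48 or 72 hr at 37 degree Celsius, 95% humidity. CellTiter-Glo was added, plates sat 10 min at room temperature, then ATP-coupled luminescence was imaged as the viability read-out.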

Another experiment relates to HEK293. Described as above. Conditions: Five cell lines viability, CellTiter-Glo ATP luminescence, 48-72 h; max response: active compounds read low. The gist of the method: as §2
For orientation: Cellular ATP, detected with luciferase, serves as a proxy for viable cell number.

For experiment [2], the system named is HaCat. The experiment is described as above. Conditions: Five cell lines viability, CellTiter-Glo ATP luminescence, 48-72 h; max response: active compounds read low. The gist of the method: as §2
Another experiment concerns KB-3-1. The experiment is described as above. Conditions: Five cell lines viability, CellTiter-Glo ATP luminescence, 48-72 h; max response: active compounds read low. The gist of the method:
as §2

For the next experiment, the system named is NIH3T3. Described as above. Conditions: Five cell lines viability, CellTiter-Glo ATP luminescence, 48-72 h; max response: active compounds read low. The gist of the method: as §2
Experiment [3] relates to CRL-7250. Briefly: qHTS assay to identify novel small-molecules to repurpose for Merkel cell carcinoma treatment (AID 1296009). Conditions: MCC and control cell lines, CellTiter-Glo viability, 72 h; at 44.8 µM (top of the series) unless noted. The gist of the method: (§3)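 Cells exposed to NPC (8-point) and MIPE (11-point) compound dilutions for 72 hr at 37 degree celsius; viability read by CellTiter-Glo luminescence, normalized to no-cell and DMSO in-plate controls.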
(In general: Quantitative high-throughput screening tests each substance at several concentrations.)

Another experiment concerns HEK293T. The experiment is described as above. Conditions: MCC and control cell lines, CellTiter-Glo viability, 72 h; at 44.8 µM (top of the series) unless noted. In short, it runs like this:
as §3

The test system of experiment [4] is HACAT. The experiment is described as above. Conditions: MCC and control cell lines, CellTiter-Glo viability, 72 h; at 44.8 µM (top of the series) unless noted. The gist of the method:
as §3
Further: nearly all actives have a fitted effect of over 60% in size.

In the case of `Cc1ncsc1CCCl`, the Potency result in the experiment with TAB165 and with W2 was “inactive” throughout. The max response with CRL-7250 [1] was 3.36%; in the experiment on HEK293 it was -8.24%; in the experiment on HaCat [2], -12.7%; with KB-3-1 it was 6.67%; with NIH3T3, 0.655%.
As for `COC(=O)[C@@H](N)CCCN/C(N)=N/[N+](=O)[O-]`, the result in the experiment with CRL-7250 [1], with CRL-7250 [3] and with HEK293T was inactive. Also, the values for the max response in the experiment with HaCat [2], in the experiment with KB-3-1 and with NIH3T3 were -19.5%, -3.97% and 1.98%, respectively.
On to `CCCCC/C=C\C/C=C\C/C=C\C/C=C\CCCC(=O)NCC(=O)O`, for which the activity, negative = inhibition with W2 was 6.9% [at 2.67 µM]. Besides, the figures for the max response in the experiment with CRL-7250 [1], in the experiment with HEK293 and in the experiment on KB-3-1 were -2.63%, -7.97% and -17.5%, respectively. For the same compound, the result with NIH3T3 was inactive.
As to `CN1CC[C@]23c4c5ccc(O)c4O[C@H]2[C@@H](O)C=C[C@H]3[C@H]1C5`, the max response is -11.3% in the experiment with CRL-7250 [1], -4.72% with KB-3-1 and -4.09% in the experiment on NIH3T3. In addition, in the experiment on HaCat [2], the compound was called inactive. The outcome in the experiment with HACAT [4] was “inactive [at 92 µM]”.
Turning to `O=c1[nH]c2ccccc2n1C1CCNCC1`, the result in the experiment on CRL-7250 [1], in the experiment with NIH3T3 and in the experiment on CRL-7250 [3] was inactive. Moreover, the values for the max response with HEK293 and in the experiment with HaCat [2] were -4.64% and 3.09%, respectively.
Consider `CC(C)NC(C)C`, for which the Potency result with TAB165 and in the experiment with W2 was “inactive” each time. Moreover, the max response was 1.83% in the experiment on CRL-7250 [1], 1.45% with HEK293, 1.53% with HaCat [2] and 13.4% with KB-3-1. Further, in the experiment on NIH3T3, the compound was classed as inactive.
As to `C=CCC1([C@H](C)CCC)C(=O)NC(=O)NC1=O`, the max response is 1.74% in the experiment on CRL-7250 [1], -2.25% in the experiment with HaCat [2], -1.57% in the experiment with KB-3-1 and -4.37% in the experiment on NIH3T3.
`CCC(C)C(C)(COC(N)=O)COC(N)=O` (stereo unspecified): the results for the max response with CRL-7250 [1] and in the experiment on HaCat [2] were 1.47% and -3.56%, respectively. Moreover, the compound was called inactive in the experiment with HEK293, in the experiment with NIH3T3 and in the experiment with HEK293T.
For `O=C1OC(CCN2CCCCC2)OC1(c1ccccc1)c1ccccc1` (stereo unspecified), the figures for the max response in the experiment with CRL-7250 [1] and in the experiment with HaCat [2] were -20% and 4.71%, respectively.
`CN1C(=O)NC(=O)C(C)(C2=CCCCC2)C1=O` (stereo unspecified): the Potency entry with TAB165 and in the experiment with W2 was “inactive” throughout. Besides, the max response in the experiment on CRL-7250 [1] was -9.98%; in the experiment with HaCat [2] it was -13.8%; in the experiment with KB-3-1, -0.631% and -0.133%. Moreover, the outcome in the experiment on HEK293, in the experiment with NIH3T3 and with HEK293T was inactive.
Take `CCCCCN(C)CCC(O)(P(=O)(O)O)P(=O)(O)O`: the max response with CRL-7250 [1] is -0.0055%; in the experiment with HaCat [2] it was -1.92%; in the experiment on KB-3-1, 1.98%. For the same compound, the compound was called inactive with KB-3-1 and with NIH3T3.
In the case of `CCc1cc2c(s1)-n1c(C)nnc1CN=C2c1ccccc1Cl`, the compound was called inactive in the experiment on CRL-7250 [1], with NIH3T3 and in the experiment on CRL-7250 [3]. The max response was -1.07% in the experiment with HaCat [2] and -14.4% with KB-3-1.
For `COP(=S)(OC)Oc1ccc(S(=O)(=O)N(C)C)cc1`, the Potency entry with TAB165 and in the experiment on W2 was “inactive” in each case. Moreover, the max response is 4.64% in the experiment on CRL-7250 [1], -5.18% with HaCat [2], -10.7% in the experiment with KB-3-1 and -0.737% with NIH3T3.
Turning to `CC(=O)C1CCOC1=O` (stereo unspecified), the outcome in the experiment with CRL-7250 [1], in the experiment with HaCat [2], in the experiment with NIH3T3, with CRL-7250 [3], in the experiment on HACAT [4] and in the experiment on HEK293T was inactive.
With `C[C@]12CCC(=O)C=C1CC[C@@H]1[C@@H]2CC[C@]2(C)C(=O)CC[C@@H]12`, the Potency result with TAB165 and with W2 was “inactive” throughout. For the same compound, the max response in the experiment on CRL-7250 [1] was -5.91%; in the experiment with HaCat [2] it was -13.1%; in the experiment with KB-3-1, -6.1%; in the experiment with NIH3T3, -1.13%.
As for `CN1C(=O)COc2c(C(=O)NC3CN4CCC3CC4)cc(Cl)cc21` (stereo unspecified), the Potency result in the experiment on TAB165 and with W2 was “inactive” throughout. The max response with CRL-7250 [1] was -5.92%; in the experiment with HaCat [2], -0.711% and 2.67%; in the experiment on KB-3-1, 2.45%; with NIH3T3, -0.6% and 1.75%.
As to `NCCc1ccc(O)cc1`, the Potency result in the experiment with TAB165 and with W2 was “inactive” throughout. In addition, the max response is -9.28% with CRL-7250 [1], 1.28% in the experiment on HaCat [2] and -7.48% with KB-3-1. Besides, the compound was called inactive with NIH3T3 and with HEK293T.
Consider `CCOP(=S)(OCC)Oc1ccc2c(C)c(Cl)c(=O)oc2c1`, for which the Potency in the experiment with W2 is 6.75 µM (active). Besides, the max response in the experiment on CRL-7250 [1] is -4.21%; with HaCat [2], 0.247%; in the experiment with KB-3-1, -7.69%; in the experiment with NIH3T3, -7.51%.
Take `C[C@]12CCC(=O)C=C1CC[C@@H]1[C@@H]2CC[C@@]2(C)[C@H]1CC[C@]2(C)O`: the max response was 2.75% in the experiment on CRL-7250 [1]; -6.95% and 1.16% with KB-3-1; -3.69% in the experiment on NIH3T3. Further, the compound was called inactive in the experiment with HaCat [2] and in the experiment on HACAT [4].
With `CC(C)c1cccc(C(C)C)c1O`, the Potency result with TAB165 and with W2 was “inactive” in each case. Also, the max response in the experiment on CRL-7250 [1] is -8.58% and -1.5%; with KB-3-1, 9.44%; in the experiment on NIH3T3 it was 0.687%. The call in the experiment with HaCat [2], in the experiment on HACAT [4] and in the experiment with HEK293T was inactive.
Regarding `C#CC(O)(C=CCl)CC` (stereo unspecified), in the experiment with CRL-7250 [1], the max response was -0.331%. For the same compound, the compound was called inactive in the experiment with HaCat [2], in the experiment with NIH3T3 and in the experiment on HACAT [4].
In the case of `C[C@H]1[C@@H]2Cc3ccc(O)cc3[C@@]1(C)CCN2C`, the max response is -7.45% with CRL-7250 [1] and -22% with KB-3-1. Besides, the compound was classed as inactive in the experiment on NIH3T3.
Regarding `C[C@]12CCC(=O)C=C1CC[C@@H]1[C@H]3CC[C@](C)(O)[C@@]3(C)CC[C@@H]12`, in the experiment with HEK293, the Potency is 30.9 µM (active).
As to `NC(=O)CS(=O)C(c1ccccc1)c1ccccc1` (stereo unspecified), the Potency result with TAB165 and in the experiment on W2 was “inactive” in each case. For the same compound, the max response is 1.08% in the experiment on CRL-7250 [1], -6.49% with HaCat [2], 3.03% in the experiment on KB-3-1 and -4.5% with NIH3T3.
Take `CC(=O)NC1CCSC1=O` (stereo unspecified): the max response in the experiment with CRL-7250 [1] is -4.93%; in the experiment with HaCat [2] it was -1.96%; in the experiment on KB-3-1, -11.7% and -14.3%; in the experiment with NIH3T3 it was 2.68%. Besides, in the experiment with HEK293T, the outcome was inactive.
On to `CC(C(=O)c1ccccc1)N(C)C` (stereo unspecified), for which the max response in the experiment with CRL-7250 [1] was 3.38%; in the experiment on NIH3T3, -10.7%. In addition, the call in the experiment on HaCat [2] and in the experiment with HACAT [4] was inactive.
